HSF-1 act: increases HSF-1 driven luciferase reporter signal; actives 1.7% (n = 300,000); NIH3T3-HGL HSF-1 luciferase reporter, MG132, 8 h; 100% = twice DMSO control signal; AID 504408; activation, % at 9 µM;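 active = mean replicate activation of at least 50% with a set share of replicates each reaching 50%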
AHR act: activates the human aryl hydrocarbon receptor. P35869. AHR-responsive luciferase reporter cells, luminescence. activation, % at 5 µM. actives 2.5% (n = 320,000); in the data active = activation above about 47%
Target sequence (P35869 whole entry, looked up): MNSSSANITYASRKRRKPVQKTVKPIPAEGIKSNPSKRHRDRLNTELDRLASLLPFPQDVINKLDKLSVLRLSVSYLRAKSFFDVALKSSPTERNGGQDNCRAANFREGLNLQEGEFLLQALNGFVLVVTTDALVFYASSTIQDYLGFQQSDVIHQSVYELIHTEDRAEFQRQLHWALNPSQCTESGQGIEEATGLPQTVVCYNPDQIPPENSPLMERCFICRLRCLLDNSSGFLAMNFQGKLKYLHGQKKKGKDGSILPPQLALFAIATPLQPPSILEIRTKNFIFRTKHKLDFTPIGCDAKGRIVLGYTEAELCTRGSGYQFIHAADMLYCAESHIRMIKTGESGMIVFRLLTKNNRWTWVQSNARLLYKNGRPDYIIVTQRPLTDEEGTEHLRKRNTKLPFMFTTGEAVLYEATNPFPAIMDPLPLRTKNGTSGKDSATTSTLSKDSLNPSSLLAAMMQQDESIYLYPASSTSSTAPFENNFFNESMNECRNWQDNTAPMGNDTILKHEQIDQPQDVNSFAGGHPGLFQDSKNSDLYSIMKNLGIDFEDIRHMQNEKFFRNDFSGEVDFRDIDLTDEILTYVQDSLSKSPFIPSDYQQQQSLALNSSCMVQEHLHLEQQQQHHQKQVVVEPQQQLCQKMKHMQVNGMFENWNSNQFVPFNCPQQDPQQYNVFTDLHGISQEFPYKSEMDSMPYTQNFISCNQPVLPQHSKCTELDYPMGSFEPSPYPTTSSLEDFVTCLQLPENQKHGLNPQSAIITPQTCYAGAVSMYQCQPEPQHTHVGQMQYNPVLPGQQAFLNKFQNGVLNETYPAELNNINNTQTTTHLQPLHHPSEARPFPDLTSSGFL
GAA850 FXN act: increases GAA850 frataxin promoter reporter activity; HEK293 lucGAA850 FXN promoter luciferase reporter, 24 h; percent of 10 µM SAHA response; activation, % at 6 µM; actives 0.56% (n = 360,000);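 active = activation above the average of all compounds screened plus 3 SD, cutoff fixed separately per campaign, cut at about 7.5% in these data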
HSF1 inh: HSF1 inhibition. NIH3T3-HGL HSE-luciferase, MG132-induced, luminescence 8 h; hits give low values. activity change, negative = inhibition, % at 7.5 µM (by protocol). actives 0.77% (n = 300,000);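 active = more than half of replicate wells show activity change below -50%, luminescence cut by over half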;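 note: luciferase reports HSF-1 transcriptional activity via heat shock element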
NR0B1 inh: inhibitors of human orphan nuclear receptor DAX1 (NR0B1). HEK293 Gal4-DAX1 luciferase reporter, luminescence. inhibition, % at 6.75 µM. actives 0.99% (n = 340,000);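 active = inhibition above the mean over all tested compounds plus 3 SD, cut at about 4.2% in these data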;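 note: inhibition shows as a rise in luminescence from relieved DAX1 repression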
Numbers stand for hits; 0 = inactive; - = no result shown. In the library only some 5.4% were active in any assay of this set; here they are far more common.

SMILES | HSF-1 act | AHR act | GAA850 FXN act | HSF1 inh | NR0B1 inh
Cc1cc(OCC(=O)N2CCOCC2)ccc1[N+](=O)[O-] | 0 | 0 | 0 | 0 | 5.2
COc1ccccc1C(=O)NCC(=O)N/N=C/c1ccc2c(c1)OCO2 | 0 | 0 | 0 | -73.2 | 0
CCCc1nnc(SCC(=O)NC2CC2)n1C | 0 | 0 | 0 | 0 | 0
COc1cc(/C=C/C(=O)OCC(=O)N2CCCC2)cc(OC)c1OC | - | 0 | 0 | - | 0
O=C(CN1C(=O)c2cccc3cccc1c23)Nc1ccc2c(c1)OCO2 | 0 | 0 | 0 | 0 | 4.4
CCc1nc2ccc(C(=O)N3CCN(c4ccc([N+](=O)[O-])cc4)CC3)cc2nc1CC | 60 | 0 | 0 | 0 | 0
Cc1cc(C(=O)Nc2ccc3c(c2)CCC3)ccc1[N+](=O)[O-] | 55 | 0 | 0 | 0 | -
S=c1[nH]nc(-c2ccccn2)n1/N=C/c1cccs1 | 0 | 0 | 0 | 0 | 0
COc1ccc2cc(C(=O)Nc3ccccc3)sc(=O)c2c1OC | 0 | 0 | 0 | 0 | 0
COc1cccc(CN2CCN(Cc3cccn3-c3cccnc3)CC2CCO)c1 (centres undefined) | 56 | 0 | 0 | 0 | 0
CCC(Cc1ccccc1)NS(=O)(=O)c1ccc2c(c1)NC(=O)CO2 (centres undefined) | 0 | 0 | 0 | 0 | 0
CN(C[C@H](Cc1ccccc1)N(C[C@H](c1ccccc1)N(CCc1ccccc1)N=O)N=O)N=O | 0 | 0 | 0 | 0 | 0
Cc1cc(C)nc(Nc2ncc(O)n2-c2ccc(C)c(C)c2)n1 | 0 | 0 | 0 | 0 | 0
Cc1ccc(C=Nc2ccccc2C(N)=O)o1 | 60.1 | 0 | 0 | 0 | 0
Cc1ccccc1-c1cnn(-c2cccc([N+](=O)[O-])c2)c1N | 0 | 0 | 0 | 0 | 0
Oc1ccccc1/C=N/n1c2ccccc2c2ccccc21 | 0 | 0 | 0 | 0 | 0
CCOc1cc(-c2sc(Nc3cc(C)ccc3OC)n[n+]2-c2ccccc2)ccc1OC | - | 0 | 0 | - | 0
Cc1cccc(CCN2C(Nc3ccccc3)=NC[C@@H]2CC(C)C)c1 | - | 0 | 0 | - | 6.7
O=C(NNC(=O)c1ccc2c(=O)n3c(nc2c1)CCC3)c1ccc(F)cc1 | 0 | 60 | 0 | 0 | 0
C#CCOC(=O)c1cc(Cl)c(=O)n(Cc2ccc(Cl)cc2Cl)c1 | 0 | 0 | 0 | 0 | 0
COc1ccc(NC(=O)CSc2nnc(-c3ccccn3)n2N)cc1Cl | 0 | 73 | 0 | 0 | 0
CCCCCCN1C[C@@H](O)[C@H](n2cc(COC(=O)c3ccccc3)nn2)C[C@@H]1c1ccc(OC)cc1 | - | - | 0 | - | 0
CN(CCCNC(=O)c1cn(C)c2ccc(S(=O)(=O)N(C)C)cc2c1=O)c1ccccc1 | 0 | 0 | 0 | 0 | 5.3
CCOc1ccc(CCNC(=O)c2ccc3ccccc3n2)cc1OCC | 0 | 0 | 0 | 0 | 0
C/C(=N/NC(=O)c1ccc(C)s1)c1ccncc1 | 0 | - | 0 | 0 | 0
SMILES | HSF-1 act | AHR act | GAA850 FXN act | HSF1 inh | NR0B1 inh
Cc1cc(-c2nnc(CCC(=O)N(CC3CCC3)CC3CCCO3)o2)no1 (centres undefined) | 0 | 0 | 0 | 0 | 0
Cc1ccc(NC(=O)CN2C(=O)NC(C)(CCc3ccccc3)C2=O)cc1 (centres undefined) | 0 | 0 | 0 | 0 | 0
O=C(CSc1ncnc2c1nnn2Cc1ccc(F)cc1)NCC1CCCO1 (centres undefined) | 63 | 0 | 0 | 0 | 0
CCC(C)(C)NC(=O)C(c1cccc(OC)c1OC)N(Cc1ccc(OC)cc1)C(=O)CCC(=O)Nc1cc(C)on1 (centres undefined) | 59.9 | 0 | 0 | 0 | 0
CCCN(CCC)CCCNC(=O)CS(=O)Cc1nc(-c2ccc(OC)c(OC)c2)oc1C (centres undefined) | 55 | 0 | 0 | 0 | 0
CC1=NN(C(N)=S)C(=O)C1N=Nc1ccc(F)cc1 (centres undefined) | 53 | - | 0 | 0 | 0
COc1ccc(OC)c(/C=C/C(=O)Nc2ccc(OC)nc2)c1 | 0 | 0 | 0 | 0 | 5.6
CCN(CC)c1ccc(/C=N/NC(=S)NCc2ccc(OC)cc2)cc1 | 53 | 49 | 0 | 0 | 0
O=C(Nc1ccccc1Cl)c1ccc(Cl)cc1Cl | 0 | 0 | 0 | 0 | 0
CC(=O)NNC(=O)c1[nH]c2ccc(Cl)cc2c1-c1ccccc1 | 0 | 0 | 0 | 0 | 5.0
Cc1ccccc1OCCCC(=O)Nc1nncs1 | 0 | 0 | 0 | 0 | 0
COc1ccc2c(c1)c(C(=O)CNc1nc(C)cs1)c(C)n2C | 61.2 | 0 | 0 | 0 | 0
O=C(N/N=C/c1ccc(C(F)(F)F)cc1)c1ccc(O)cc1 | 0 | 0 | 0 | 0 | 0
Cc1cc(C)c(S(=O)(=O)N2CCN(C(=O)c3ccc(-n4cncn4)c([N+](=O)[O-])c3)CC2)c(C)c1 | 0 | 0 | 0 | 0 | 0
COC(=O)c1c(NC(=S)NNC(=O)c2ccc(Cl)s2)sc(C(=O)N(C)C)c1C | 0 | 0 | 0 | 0 | 0
Cc1ccc(OCC(=O)NC(=S)Nc2ccc(Br)c(C)n2)cc1 | 0 | 0 | 0 | 0 | 0
Cc1occc1C(=O)Nc1ccccc1NC(=O)c1ccoc1C | 0 | 0 | 0 | 0 | 0
COc1ccc(C(=O)/C=C/c2cc(C(=O)O)cc3c2OCOC3)c(O)c1 | 94.9 | 0 | 0 | 0 | 0
CC(C)(C)OC(=O)N1CCN(C(=O)c2[nH]cnc2C(=O)Nc2cccc(Cl)c2)CC1 | - | 0 | 0 | - | 5.9
COCCn1nnnc1C(c1cc2cc(C)ccc2[nH]c1=O)N1CCc2ccccc21 (centres undefined) | 0 | 65 | 0 | 0 | 0
CC(=O)N1CCN(c2ccc(NC(=O)c3ccccc3Cl)cc2)CC1 | 0 | 0 | 0 | 0 | 0
NC(=O)c1ccc(NCCc2ccccc2)c([N+](=O)[O-])c1 | 0 | 0 | 0 | 0 | 0
CCCn1cnc2cc(NCc3cccc(OC)c3)ccc21 | 51.0 | 0 | 0 | 0 | 0
Cc1ccc(NC(=O)N2CCCCC2)cc1[N+](=O)[O-] | 0 | 0 | 0 | 0 | 0
CCc1nnc(NC(=O)Cc2ccc(OC)c(OC)c2)s1 | 0 | 0 | 0 | 0 | 5.1
SMILES | HSF-1 act | AHR act | GAA850 FXN act | HSF1 inh | NR0B1 inh
COc1ccccc1C(=O)Nc1ccccc1SC(=O)c1ccccc1OC | 0 | 53 | 0 | 0 | 4.3
C[C@H](CO)N1C[C@H](C)[C@H](CN(C)S(=O)(=O)c2ccc(F)cc2)Oc2ncc(Br)cc2C1=O | - | - | 0 | - | 0
CC(CC(=O)Nc1cccc(F)c1)S(=O)(=O)c1ccc2c(c1)NC(=O)CO2 (centres undefined) | 0 | 0 | 0 | 0 | 0
Cc1nc(-c2ccccc2)nc(Cl)c1Cl | 0 | 0 | 0 | 0 | 0
CC(C)C(NC(=O)CSCc1ccc([N+](=O)[O-])cc1)C(C)C | 0 | 0 | 0 | 0 | 0
COc1cc(NC(=O)C/C(C)=N/NC(=O)c2cccc(O)c2)c(OC)cc1Cl | 0 | 82 | 0 | 0 | 0
O=c1cc(/C=C/c2ccccc2)oc2ccccc12 | 0 | 59.7 | 0 | 0 | 0
C=CCn1c(C)cc(C(=O)CSc2nc3ccccc3o2)c1C | 0 | 0 | 0 | 0 | 0
CN(C)S(=O)(=O)c1cccc(C(=O)Nc2cc(S(=O)(=O)N3CCOCC3)ccc2N2CCCC2)c1 | - | - | 0 | - | 0

Compound activity deposited in PubChem by several laboratories.
